This note sets out measurements from PubChem BioAssay.

Broadly, the inhibition is the change of the read-out against control, counted positive when it falls.

Active and inactive are the calls of the source.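 The calls were made as follows, unless noted: active = fluorescence slope after compound addition differing from the mean of all screened samples at 99.7% confidence, in either direction; inactive = the rest.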

Assay [1] can be described thus: inhibitors of TNFa-induced NFkB p65 translocation, primary screen, imaging, HUVEC, MLSMR starter and 10KST1 sets (AID 438;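 active = inhibition above 20% together with a positive visual image hit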;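 also: compound added about 3h40 before a 20 min TNFalpha stimulation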;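 as to inhibition: signal is the nuclear over cytoplasmic p65 intensity ratio per well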). As to conditions: HUVEC TNFa-induced p65 nuclear translocation; cell count: measured here: nuclei count (cytotoxicity indicator), at 2.08 µM; inhibition: at 2 µM, stronger effect = higher value, 0% TNFa-plus-vehicle, 100% no-TNFa wells.
A short description of assay [2]: inhibitors of mutant huntingtin aggregation, primary screen, imaging, exon1htt(103Q)mCFP cells, high-content imaging (AID 483;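 active = visual image review flags a hit and inhibition of aggregation exceeds 20%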;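 also: compound exposure lasted 3 days before fixation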;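 as to nuclei count: percent of the per-plate median nuclei count of sample wells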). The note with it: exon1htt(103Q)mCFP cell line, aggregate imaging, at 2 µM; inhibition of aggregation: stronger effect = higher value; nuclei count: measured here: cell count, toxicity.
Assay [3] is described as follows: inhibitors of E-selectin induction by TNFa, primary screen, imaging, HUVEC, immunofluorescence, MLSMR starter and 10KST1 sets (AID 487;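 active = visually confirmed hit in the image check and inhibition above 20%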;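 as to inhibition: signal is fraction of cell area covered by stained E-selectin grains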;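 as to nuclei count: 100% = median nuclei count of all wells on the same plate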). The note with it: HUVEC TNFalpha-induced E-selectin immunofluorescence imaging, at 2 µM; inhibition: stronger effect = higher value; nuclei count: measured here: cell number, toxicity.
Assay [4] concerns the target Voltage-gated potassium channel subunit beta-2 (Rattus norvegicus) (UniProt P62483). Description: KvBeta enzyme negative modulators, primary screen, biochemical, NADPH fluorescence (AID 622;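 active = fluorescence slope higher than the sample average by over 3 SD, cut at about -0.22 in these data, passing the limit was not always enough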;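 also: slope of raw intensity against log time taken from 70 to 1610 s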). As to conditions: recombinant KvBeta, 4-cyanobenzaldehyde reduction, at 10 µM, stronger effect = higher value.
Assay [5] shares this target. Description: KvBeta positive modulators, primary screen, biochemical, NADPH fluorescence (AID 623;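 active = NADPH fluorescence slope more negative than the mean of all samples by about 3 SD, 99.7% confidence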;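 also: fluorescence intensity change per second fitted from 20 to 320 s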). The note with it: Recombinant KvBeta, NADPH fluorescence decrease slope, 10 min; at 10 µM; stronger effect = lower value.
For assay [6], the target named is Alpha-2C adrenergic receptor (Homo sapiens) (UniProt P18825). Description: modulators of alpha2C/GIRK thallium flux, primary screen, cell-based, HEK293 alpha2C/GIRK1/2 (AID 624).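 Also: slope of fluorescence ratio to pre-addition baseline per second over 15 to 24 s.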 As to conditions: thallium flux BTC fluorescence, at 10 µM, actives lie on both sides.
The nature of assay [7]: inhibitors of Sendai virus-induced IRF3 signaling, primary screen, TLR/RLR signaling modifier project, cell-based, Sendai virus stimulus, luciferase, 10K MLSCN set (AID 602276;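 active = inhibition at or above 50% at 10 µM; inactive = inhibition below 50%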;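 also: firefly luciferase from ISG56 promoter only with Renilla not read in this screen; 0% = Sendai virus plus DMSO and 100% = medium plus DMSO without virus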). As to conditions: HEK293 RL24 IRF3 luciferase reporter, at 10 µM, stronger effect = higher value.
Assay [8] in a line: inhibitors of poly I:C-induced TLR3 signaling, primary screen, cell-based, poly I:C stimulus, luciferase, 10K MLSCN set (AID 602277;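 active = inhibition of the reporter signal at or above 50%; inactive = inhibition below 50%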). The note with it: HEK293-TLR3 RL24 IRF3 luciferase reporter, at 10 µM, stronger effect = higher value. For orientation: A reporter such as luciferase makes a cellular process visible.

Alpha-2C adrenergic receptor (Homo sapiens), sequence (P18825 whole entry, looked up): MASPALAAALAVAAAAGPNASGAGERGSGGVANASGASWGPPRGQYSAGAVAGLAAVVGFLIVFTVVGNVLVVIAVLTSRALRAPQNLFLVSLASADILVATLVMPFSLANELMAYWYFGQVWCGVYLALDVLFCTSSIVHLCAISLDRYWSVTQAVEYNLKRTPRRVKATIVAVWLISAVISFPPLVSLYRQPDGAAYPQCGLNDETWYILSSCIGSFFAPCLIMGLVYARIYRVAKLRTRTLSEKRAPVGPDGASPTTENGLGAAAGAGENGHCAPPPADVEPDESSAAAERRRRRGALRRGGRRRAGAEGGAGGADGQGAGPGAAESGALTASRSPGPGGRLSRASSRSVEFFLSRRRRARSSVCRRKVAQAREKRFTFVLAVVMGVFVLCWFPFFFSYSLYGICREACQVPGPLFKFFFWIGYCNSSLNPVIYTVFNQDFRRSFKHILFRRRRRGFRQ
Voltage-gated potassium channel subunit beta-2 (Rattus norvegicus), sequence (P62483 whole entry, looked up): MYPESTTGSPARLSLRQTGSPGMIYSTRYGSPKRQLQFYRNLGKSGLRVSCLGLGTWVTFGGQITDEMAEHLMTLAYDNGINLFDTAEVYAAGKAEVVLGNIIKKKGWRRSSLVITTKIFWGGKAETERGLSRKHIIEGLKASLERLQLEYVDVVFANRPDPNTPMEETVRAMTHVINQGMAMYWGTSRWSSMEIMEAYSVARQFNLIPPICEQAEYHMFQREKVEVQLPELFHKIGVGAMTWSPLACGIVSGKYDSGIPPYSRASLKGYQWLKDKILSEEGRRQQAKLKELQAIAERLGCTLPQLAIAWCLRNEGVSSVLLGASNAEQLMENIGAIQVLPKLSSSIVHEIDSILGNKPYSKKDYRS

With `Cc1nn(C(=O)c2cc3sccc3[nH]2)c(C)c1C`, the cell count in assay [1] stood at 574. Also, the inhibition in assay [1] is -11.9% (inactive); in assay [3], -65.4% (inactive); in assay [7], -8.25% (inactive); in assay [8], -82.9% (inactive). Further, the inhibition of aggregation in assay [2] was 0.1% (inactive). In addition, the nuclei count amounted to 95.1% in assay [2] and 104% in assay [3]. Moreover, the fluorescence slope in assay [4] was -0.416 (inactive). Moreover, the NADPH fluorescence slope in assay [5] is -2.7e-05 (inactive). Moreover, the slope in assay [6] was 0.00333 (inactive).

Turning to `N#CC1=C(N)N(c2ccc(Oc3ccccc3)cc2)C(=O)C1`, the cell count in assay [1] came out at 546. The inhibition is -3.8% (inactive) in assay [1], -5.8% (inactive) in assay [3], 5.59% (inactive) in assay [7] and -5.96% (inactive) in assay [8]. Also, the inhibition of aggregation in assay [2] was -0.2% (inactive). Further, the nuclei count in assay [2] is 119%; in assay [3], 128%. For the same compound, the fluorescence slope in assay [4] is -0.481 (inactive). The NADPH fluorescence slope in assay [5] was -5.5e-05 (inactive). Also, the slope in assay [6] was 0.00638 (inactive).

Consider `O=C(NCCc1c[nH]c2ccccc12)c1cnc2n(c1=O)CCS2`, for which, in assay [1], the cell count was found to be 532. Moreover, the inhibition in assay [1] is 6.3% (inactive); in assay [3], -35.9% (inactive); in assay [7], -48.8% (inactive); in assay [8] it was -79.3% (inactive). Besides, in assay [2], the inhibition of aggregation is -8.9% (inactive). The nuclei count in assay [2] was determined as 103%; in assay [3] it was 90.6%. Also, the fluorescence slope in assay [4] is -0.547 (inactive). For the same compound, in assay [5], the NADPH fluorescence slope was -2.5e-05 (inactive). Further, the slope in assay [6] is 0.00796 (inactive).

Turning to `COc1ccc(S(=O)(=O)Nc2cc(C)on2)cc1OC`, in assay [1], the cell count turned out to be 455. Further, the inhibition is 6.5% (inactive) in assay [1], -171% (inactive) in assay [3], 7.69% (inactive) in assay [7] and 12.8% (inactive) in assay [8]. The inhibition of aggregation in assay [2] was -7.8% (inactive). Moreover, the nuclei count in assay [2] was found to be 109%; in assay [3], 136%. For the same compound, the fluorescence slope in assay [4] is -0.523 (inactive). In assay [5], the NADPH fluorescence slope was 9.2e-06 (inactive). Further, the slope in assay [6] was 0.00556 (inactive).

Take `Cc1oc(-c2ccc(Cl)cc2)cc1-c1nn2c(-c3ccoc3C)nnc2s1`: the cell count in assay [1] worked out at 644. Further, the inhibition was -3.9% (inactive) in assay [1], -24.2% (inactive) in assay [3], 19.8% (inactive) in assay [7] and 23% (inactive) in assay [8]. Also, in assay [2], the inhibition of aggregation was -0.4% (inactive). The nuclei count stood at 94.6% in assay [2] and 105% in assay [3]. In assay [4], the fluorescence slope was -0.497 (inactive). In addition, in assay [5], the NADPH fluorescence slope is -3.8e-05 (inactive). For the same compound, in assay [6], the slope was 0.00371 (inactive).

Regarding `CC1CCN(C(=O)CSc2nnc(-c3ccc(S(=O)(=O)N4CCOCC4)cc3)n2C)CC1`, the cell count in assay [1] is 446. The inhibition in assay [1] is 3.5% (inactive); in assay [3], -169% (inactive); in assay [7], 3.11% (inactive); in assay [8], 0.175% (inactive). Also, the inhibition of aggregation in assay [2] is -5.5% (inactive). Also, the nuclei count in assay [2] stood at 97.2%; in assay [3] it was 114%. Further, in assay [4], the fluorescence slope was -0.612 (inactive). Further, the NADPH fluorescence slope in assay [5] was -4.4e-05 (inactive). Moreover, in assay [6], the slope was 0.00393 (inactive).

Take `O=C1CN(C(=O)COC(=O)c2ccccc2NC(=O)c2ccco2)c2ccccc2N1`: the cell count in assay [1] came to 271. In addition, the inhibition in assay [1] is -3.3% (inactive); in assay [3], -31% (inactive); in assay [7], 8.42% (inactive); in assay [8], -17.5% (inactive). For the same compound, in assay [2], the inhibition of aggregation is 7.3% (inactive). Besides, the nuclei count is 108% in assay [2] and 123% in assay [3]. For the same compound, the fluorescence slope in assay [4] was -0.507 (inactive). Further, the NADPH fluorescence slope in assay [5] is -8.2e-05 (inactive). Besides, the slope in assay [6] is 0.00572 (inactive).

Regarding `CCOC(=O)C1=C(N)OC2=C(C(=O)CC(C)(C)C2)C1c1ccco1` (centres undefined), the cell count in assay [1] amounted to 382. Moreover, the inhibition in assay [1] is 1% (inactive); in assay [3], -61.3% (inactive); in assay [7], -0.305% (inactive); in assay [8], -16.2% (inactive). Further, in assay [2], the inhibition of aggregation was -38.9% (inactive). For the same compound, the results for the nuclei count in assay [2] and in assay [3] were 104% and 110%, respectively. Further, the fluorescence slope in assay [4] is -0.566 (inactive). Further, the NADPH fluorescence slope in assay [5] is 5.5e-05 (inactive). For the same compound, the slope in assay [6] was 0.00621 (inactive).

For `Cc1cc(C)n2nc(S(=O)(=O)N(C)c3ccccc3)nc2n1`, in assay [1], the cell count was determined as 679. Also, the inhibition in assay [1] was -2.6% (inactive); in assay [3], -66.9% (inactive); in assay [7] it was 7.86% (inactive); in assay [8] it was 34.2% (inactive). For the same compound, the inhibition of aggregation in assay [2] was 16.2% (inactive). For the same compound, the figures for the nuclei count in assay [2] and in assay [3] were 102% and 114%, respectively. For the same compound, in assay [4], the fluorescence slope is -0.568 (inactive). Moreover, the NADPH fluorescence slope in assay [5] was -5.7e-05 (inactive). Moreover, the slope in assay [6] was 0.00717 (inactive).

For `CC(=O)NCCOc1cccc(OCCNC(C)=O)c1`, in assay [1], the cell count was 369. Besides, the inhibition in assay [1] was 2.8% (inactive); in assay [3], -22.5% (inactive); in assay [7] it was -7.84% (inactive); in assay [8], -11.9% (inactive). In addition, the inhibition of aggregation in assay [2] is 6.8% (inactive). For the same compound, the nuclei count in assay [2] turned out to be 103%; in assay [3], 117%. The fluorescence slope in assay [4] is -0.432 (inactive). In assay [5], the NADPH fluorescence slope was 4e-05 (inactive). In assay [6], the slope is 0.00674 (inactive).

`Cc1cc2cc(CN(CCCN3CCOCC3)C(=O)NC3CCCCC3)c(=O)[nH]c2cc1C`: in assay [1], the cell count turned out to be 540. Further, the inhibition is -2.5% (inactive) in assay [1], 0.4% (inactive) in assay [3], 10.2% (inactive) in assay [7] and 34.8% (inactive) in assay [8]. In assay [2], the inhibition of aggregation is -7.3% (inactive). Besides, the nuclei count in assay [2] turned out to be 93.3%; in assay [3] it was 105%. Moreover, the fluorescence slope in assay [4] is -0.484 (inactive). Also, in assay [5], the NADPH fluorescence slope is 6.2e-07 (inactive). The slope in assay [6] is 0.00496 (inactive).

Consider `O=C(Cn1cnc2c(nnn2-c2ccc(F)cc2)c1=O)N1CCCc2ccccc21`, for which the cell count in assay [1] was determined as 654. In addition, the inhibition is 0.4% (inactive) in assay [1], 1.5% (inactive) in assay [3], 14% (inactive) in assay [7] and 12.1% (inactive) in assay [8]. Moreover, the inhibition of aggregation in assay [2] is -21.9% (inactive). Also, the nuclei count in assay [2] worked out at 130%; in assay [3], 102%. For the same compound, the fluorescence slope in assay [4] was -0.523 (inactive). In addition, the NADPH fluorescence slope in assay [5] was -1.6e-06 (inactive). In addition, the slope in assay [6] is 0.00588 (inactive).

On to `Cc1cccc(OCCCC(=O)O)c1`, for which the cell count in assay [1] worked out at 438. The inhibition in assay [1] is 1.4% (inactive); in assay [3], -57.9% (inactive); in assay [7], -5.29% (inactive); in assay [8] it was 8.09% (inactive). The inhibition of aggregation in assay [2] is -12.7% (inactive). Further, the nuclei count in assay [2] was determined as 101%; in assay [3] it was 116%. In assay [4], the fluorescence slope was -0.584 (inactive). In addition, the NADPH fluorescence slope in assay [5] was -3.6e-05 (inactive). For the same compound, the slope in assay [6] is 0.00464 (inactive).

For `O=C(c1cccc(F)c1)N1CCc2ccccc21`, the cell count in assay [1] came to 490. In addition, the inhibition was 3.5% (inactive) in assay [1], -9.7% (inactive) in assay [3], 0.0423% (inactive) in assay [7] and 27.3% (inactive) in assay [8]. The inhibition of aggregation in assay [2] is -1.6% (inactive). In addition, the nuclei count in assay [2] came to 107%; in assay [3] it was 114%. Besides, in assay [4], the fluorescence slope is -0.478 (inactive). In addition, the NADPH fluorescence slope in assay [5] was -1.8e-05 (inactive). In assay [6], the slope is 0.0055 (inactive).
